Common to all, as to design: scale not given: direction of the effect not stated beside the values
In test [1] the target is Protein translocase subunit SecA (Escherichia coli (strain K12)) (UniProt P10408). The test can be described thus: Assay to Identify E. coli SecA ATPase Inhibitors. Format: functional. The conditions noted are these: 30 µM.
Test [2] addresses T1, Ubiquitin-activating enzyme e1, putative (Leishmania donovani (strain BPK282A1)) (UniProt E9BSI1).
T1 sequence (whole entry): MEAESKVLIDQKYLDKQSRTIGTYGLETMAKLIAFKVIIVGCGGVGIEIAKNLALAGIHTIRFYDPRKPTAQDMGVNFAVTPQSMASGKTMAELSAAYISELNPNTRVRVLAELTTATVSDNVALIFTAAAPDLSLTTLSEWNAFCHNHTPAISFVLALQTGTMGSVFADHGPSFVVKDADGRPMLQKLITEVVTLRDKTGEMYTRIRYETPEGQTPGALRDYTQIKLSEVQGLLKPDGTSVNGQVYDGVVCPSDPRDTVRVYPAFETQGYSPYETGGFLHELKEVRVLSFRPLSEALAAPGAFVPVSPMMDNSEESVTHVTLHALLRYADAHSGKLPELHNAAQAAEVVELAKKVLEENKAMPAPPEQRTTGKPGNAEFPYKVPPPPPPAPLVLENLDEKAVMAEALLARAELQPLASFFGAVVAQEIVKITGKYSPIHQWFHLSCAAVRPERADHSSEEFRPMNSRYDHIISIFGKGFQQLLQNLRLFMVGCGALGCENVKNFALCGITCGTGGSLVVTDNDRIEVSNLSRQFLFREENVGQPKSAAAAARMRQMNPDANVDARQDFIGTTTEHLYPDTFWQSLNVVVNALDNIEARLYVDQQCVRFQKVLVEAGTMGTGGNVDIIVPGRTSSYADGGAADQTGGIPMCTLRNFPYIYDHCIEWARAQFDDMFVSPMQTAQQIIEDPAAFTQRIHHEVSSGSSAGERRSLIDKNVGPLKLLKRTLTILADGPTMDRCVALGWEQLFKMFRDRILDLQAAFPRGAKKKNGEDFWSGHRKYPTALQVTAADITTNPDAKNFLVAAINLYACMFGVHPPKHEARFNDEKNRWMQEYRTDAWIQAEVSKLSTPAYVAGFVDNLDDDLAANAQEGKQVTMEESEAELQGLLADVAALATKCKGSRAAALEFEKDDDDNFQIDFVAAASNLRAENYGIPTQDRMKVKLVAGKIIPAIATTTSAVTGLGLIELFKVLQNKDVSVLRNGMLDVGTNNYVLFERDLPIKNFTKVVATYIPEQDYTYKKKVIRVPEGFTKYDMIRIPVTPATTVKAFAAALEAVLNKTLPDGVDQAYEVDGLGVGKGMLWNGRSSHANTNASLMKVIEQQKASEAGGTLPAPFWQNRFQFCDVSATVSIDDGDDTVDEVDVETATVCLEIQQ
The test can be described thus: Leishmania donovani Ubiquitin Activating Enzyme (LdE1). It counts as functional. The conditions noted are these: 30 µM.

Test [3] addresses T2, Aspartate--tRNA(Asp/Asn) ligase (Mycobacterium tuberculosis (strain ATCC 25618 / H37Rv)) (UniProt P9WFW3).
T2 sequence (whole entry): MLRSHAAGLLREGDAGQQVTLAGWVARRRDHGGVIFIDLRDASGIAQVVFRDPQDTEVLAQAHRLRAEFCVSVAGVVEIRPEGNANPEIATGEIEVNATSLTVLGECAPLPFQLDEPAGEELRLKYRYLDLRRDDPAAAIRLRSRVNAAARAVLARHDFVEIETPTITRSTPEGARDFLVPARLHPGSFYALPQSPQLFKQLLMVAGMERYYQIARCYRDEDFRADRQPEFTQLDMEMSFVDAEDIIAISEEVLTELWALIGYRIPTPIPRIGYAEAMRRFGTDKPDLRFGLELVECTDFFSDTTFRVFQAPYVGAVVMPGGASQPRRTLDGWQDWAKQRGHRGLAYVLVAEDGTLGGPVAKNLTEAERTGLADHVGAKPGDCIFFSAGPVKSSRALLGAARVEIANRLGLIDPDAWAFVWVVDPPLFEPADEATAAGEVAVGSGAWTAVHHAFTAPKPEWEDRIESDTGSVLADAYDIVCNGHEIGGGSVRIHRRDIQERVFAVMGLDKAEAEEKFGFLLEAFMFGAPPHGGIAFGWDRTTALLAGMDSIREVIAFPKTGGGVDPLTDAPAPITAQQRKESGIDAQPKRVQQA
As to the kind of experiment: Assay for Asp RNA synthetase-1 from Mycobacterium tuberculosis. Format: functional. The conditions noted are these: 30 µM.

Test [4] has as its target Sialic acid-binding Ig-like lectin 9 (Homo sapiens) (UniProt Q9Y336). As to the kind of experiment: Hs-Siglec9 ALPHAscreen SOP 20170721. The note with it: 10 µM. (Alpha assays give light when donor and acceptor beads are brought close together.)
A further test relates to Trypanosoma cruzi. The test can be described thus: Trypanosoma cruzi phosphomannomutase and mannose-1-phosphate guanylyltransferase assay. It counts as functional. The conditions noted are these: 10 µM.
In test [5] the target is T3, Arginase-2, mitochondrial (Homo sapiens) (UniProt P78540).
T3 sequence (whole entry): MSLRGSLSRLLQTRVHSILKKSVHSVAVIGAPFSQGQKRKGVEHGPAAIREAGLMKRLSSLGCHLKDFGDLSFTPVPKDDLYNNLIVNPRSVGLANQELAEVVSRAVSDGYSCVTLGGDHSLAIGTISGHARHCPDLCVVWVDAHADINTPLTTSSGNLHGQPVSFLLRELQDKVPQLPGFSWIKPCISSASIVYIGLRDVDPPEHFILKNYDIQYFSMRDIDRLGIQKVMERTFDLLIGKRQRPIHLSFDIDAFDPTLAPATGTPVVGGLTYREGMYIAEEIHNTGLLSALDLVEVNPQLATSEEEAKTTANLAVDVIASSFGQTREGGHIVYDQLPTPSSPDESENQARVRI
The test can be described thus: in vitro enzyme assay to detect the production of urea directly proportional to the activity of Arginase II. Further: in the data most compounds retested in dose-response had high values. Format: functional. The conditions noted are these: 33.3 µM.

Test [6] addresses T4, Proteasome subunit beta (Trypanosoma cruzi) (UniProt O96673).
T4 sequence (whole entry): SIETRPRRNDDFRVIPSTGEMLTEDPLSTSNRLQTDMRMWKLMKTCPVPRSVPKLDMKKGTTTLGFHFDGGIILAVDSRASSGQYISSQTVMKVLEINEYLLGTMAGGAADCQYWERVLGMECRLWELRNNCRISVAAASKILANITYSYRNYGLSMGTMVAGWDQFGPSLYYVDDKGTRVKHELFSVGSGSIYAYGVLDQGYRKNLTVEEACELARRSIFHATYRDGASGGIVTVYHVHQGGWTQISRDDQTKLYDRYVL
As to the kind of experiment: Trypanosoma cruzi proteasome chymotrypsin-like activity (TcProtChymo) assay. Further: in the data most compounds retested in dose-response had high values. It counts as functional. The note with it: 9.37 µM.

The species named for the next test is Homo sapiens. The test can be described thus: To identify inhibition of the IFN signalling (Jak-Stat) pathway via expression of an eGFP reporter gene under the control of an IFN-stimulated response element (ISRE) containing MxA promoter. Format: functional. The note with it: 30 µM. On the technique in general: A reporter such as luciferase makes a cellular process visible.

Test [7] addresses Shiga toxin 2 (Escherichia coli O157:H7) (UniProt P09385+P09386). The test can be described thus: E. coli 0.157:H7 Shiga Toxin SOP - stx2 screening assay. It counts as functional. The conditions noted are these: 30 µM.
For test [8], the target named is T5, Tyrosyl-tRNA synthetase, putative (Trypanosoma cruzi (strain CL Brener)) (UniProt Q4DSP6).
T5 sequence (whole entry): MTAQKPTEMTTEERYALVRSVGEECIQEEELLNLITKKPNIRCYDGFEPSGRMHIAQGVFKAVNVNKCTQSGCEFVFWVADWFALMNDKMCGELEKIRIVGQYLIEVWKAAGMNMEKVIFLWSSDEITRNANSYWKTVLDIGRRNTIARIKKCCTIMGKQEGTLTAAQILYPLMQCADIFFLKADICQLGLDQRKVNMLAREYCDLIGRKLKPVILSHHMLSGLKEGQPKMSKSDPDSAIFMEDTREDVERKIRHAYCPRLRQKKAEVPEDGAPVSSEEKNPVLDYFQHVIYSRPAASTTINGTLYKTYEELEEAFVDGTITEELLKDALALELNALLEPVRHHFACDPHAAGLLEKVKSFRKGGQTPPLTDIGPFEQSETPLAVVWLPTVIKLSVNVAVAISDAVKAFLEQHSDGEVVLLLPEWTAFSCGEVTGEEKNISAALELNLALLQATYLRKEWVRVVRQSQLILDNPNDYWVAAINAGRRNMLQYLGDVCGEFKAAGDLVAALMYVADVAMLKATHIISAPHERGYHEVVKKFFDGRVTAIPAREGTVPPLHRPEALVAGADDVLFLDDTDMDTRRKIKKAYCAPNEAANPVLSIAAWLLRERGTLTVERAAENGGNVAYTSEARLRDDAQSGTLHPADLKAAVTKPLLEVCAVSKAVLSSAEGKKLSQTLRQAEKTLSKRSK
The test can be described thus: Trypanosoma cruzi tyrosyl tRNA synthetase (TcYRS) _High Tyrosine SOP. Further: in the data most compounds retested in dose-response had high values. Format: functional. The note with it: 30 µM.

In test [9] the target is T5, Tyrosyl-tRNA synthetase, putative (Trypanosoma cruzi (strain CL Brener)). The test can be described thus: Trypanosoma cruzi tyrosyl tRNA synthetase (TcYRS) SOP. It counts as functional. The conditions noted are these: 30 µM.
The target in test [10] is Chromo domain-containing protein 1 (Saccharomyces cerevisiae (strain ATCC 204508 / S288c) (Baker's yeast)) (UniProt P32657). As to the kind of experiment: ScCHD-1 Enzyme Inhibition Assay. Further: in the data most compounds retested in dose-response had high values. Format: functional. The conditions noted are these: 30 µM.
Sequence of Chromo domain-containing protein 1 (Saccharomyces cerevisiae (strain ATCC 204508 / S288c) (Baker's yeast)) (P32657 whole entry, the tested form may be a part): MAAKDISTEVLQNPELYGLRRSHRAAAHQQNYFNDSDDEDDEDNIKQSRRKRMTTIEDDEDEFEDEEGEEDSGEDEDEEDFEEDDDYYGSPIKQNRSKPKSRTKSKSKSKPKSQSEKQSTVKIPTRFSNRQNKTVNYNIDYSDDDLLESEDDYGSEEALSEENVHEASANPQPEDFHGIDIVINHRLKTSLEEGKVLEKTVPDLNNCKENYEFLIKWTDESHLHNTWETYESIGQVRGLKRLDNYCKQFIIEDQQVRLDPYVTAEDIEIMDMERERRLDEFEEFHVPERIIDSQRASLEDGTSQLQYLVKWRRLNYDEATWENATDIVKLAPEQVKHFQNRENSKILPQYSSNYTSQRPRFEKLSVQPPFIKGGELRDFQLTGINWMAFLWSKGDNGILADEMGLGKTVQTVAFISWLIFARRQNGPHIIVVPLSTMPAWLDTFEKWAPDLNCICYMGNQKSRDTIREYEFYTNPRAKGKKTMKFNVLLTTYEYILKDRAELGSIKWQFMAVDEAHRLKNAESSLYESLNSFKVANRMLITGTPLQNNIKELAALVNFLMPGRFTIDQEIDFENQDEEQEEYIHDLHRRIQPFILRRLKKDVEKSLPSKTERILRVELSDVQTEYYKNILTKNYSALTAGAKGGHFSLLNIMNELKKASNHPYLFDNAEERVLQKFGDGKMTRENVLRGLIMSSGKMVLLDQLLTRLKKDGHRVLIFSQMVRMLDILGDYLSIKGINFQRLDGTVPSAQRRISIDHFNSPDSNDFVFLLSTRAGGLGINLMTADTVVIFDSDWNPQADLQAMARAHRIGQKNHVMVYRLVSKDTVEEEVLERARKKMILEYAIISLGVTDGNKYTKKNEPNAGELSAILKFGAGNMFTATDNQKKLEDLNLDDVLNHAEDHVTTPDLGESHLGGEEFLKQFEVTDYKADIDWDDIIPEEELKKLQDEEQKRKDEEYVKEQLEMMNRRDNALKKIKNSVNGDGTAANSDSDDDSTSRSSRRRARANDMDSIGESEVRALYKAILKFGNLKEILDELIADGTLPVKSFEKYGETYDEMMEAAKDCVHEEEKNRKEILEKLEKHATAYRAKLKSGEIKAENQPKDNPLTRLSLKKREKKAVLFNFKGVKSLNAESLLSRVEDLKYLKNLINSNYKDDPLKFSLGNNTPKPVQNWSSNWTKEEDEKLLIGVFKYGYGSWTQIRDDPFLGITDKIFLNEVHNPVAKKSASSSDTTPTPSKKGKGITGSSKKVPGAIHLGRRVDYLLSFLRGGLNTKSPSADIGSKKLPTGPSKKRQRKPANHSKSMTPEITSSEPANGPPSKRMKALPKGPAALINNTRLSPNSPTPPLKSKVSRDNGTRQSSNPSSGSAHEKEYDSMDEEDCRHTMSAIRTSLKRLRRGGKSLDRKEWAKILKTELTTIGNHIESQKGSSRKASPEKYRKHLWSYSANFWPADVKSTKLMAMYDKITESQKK
The target in test [11] is AMP-activated protein kinase, AMPK (Homo sapiens) (UniProt P54646+O43741+P54619+Q9UGJ0+Q9Y478+Q13131+Q9UGI9). As to the kind of experiment: AMP-dependent Kinase enzyme assay. An in vitro enzyme assay that detects ADP turnover that is directly proportional to AMPK activity. This uses naive AMPK that is activated during the assay with MK-8722. The conditions noted are these: 30 µM. Format: functional.

For part of these data: Measured potencies and affinities stand elsewhere.

Sequence of Sialic acid-binding Ig-like lectin 9 (Homo sapiens) (Q9Y336 whole entry): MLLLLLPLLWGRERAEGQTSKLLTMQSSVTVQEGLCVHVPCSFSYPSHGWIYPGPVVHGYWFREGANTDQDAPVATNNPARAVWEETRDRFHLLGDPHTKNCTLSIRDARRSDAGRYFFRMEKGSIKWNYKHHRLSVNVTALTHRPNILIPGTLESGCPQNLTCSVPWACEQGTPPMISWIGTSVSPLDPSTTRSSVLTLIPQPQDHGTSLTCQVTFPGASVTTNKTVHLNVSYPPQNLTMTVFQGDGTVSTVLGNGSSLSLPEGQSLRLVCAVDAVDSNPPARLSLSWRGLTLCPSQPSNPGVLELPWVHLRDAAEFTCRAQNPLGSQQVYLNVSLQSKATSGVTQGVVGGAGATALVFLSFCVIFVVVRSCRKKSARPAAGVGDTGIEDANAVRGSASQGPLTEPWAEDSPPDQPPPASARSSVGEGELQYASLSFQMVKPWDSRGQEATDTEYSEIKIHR
Sequence of Protein translocase subunit SecA (Escherichia coli (strain K12)) (P10408 whole entry): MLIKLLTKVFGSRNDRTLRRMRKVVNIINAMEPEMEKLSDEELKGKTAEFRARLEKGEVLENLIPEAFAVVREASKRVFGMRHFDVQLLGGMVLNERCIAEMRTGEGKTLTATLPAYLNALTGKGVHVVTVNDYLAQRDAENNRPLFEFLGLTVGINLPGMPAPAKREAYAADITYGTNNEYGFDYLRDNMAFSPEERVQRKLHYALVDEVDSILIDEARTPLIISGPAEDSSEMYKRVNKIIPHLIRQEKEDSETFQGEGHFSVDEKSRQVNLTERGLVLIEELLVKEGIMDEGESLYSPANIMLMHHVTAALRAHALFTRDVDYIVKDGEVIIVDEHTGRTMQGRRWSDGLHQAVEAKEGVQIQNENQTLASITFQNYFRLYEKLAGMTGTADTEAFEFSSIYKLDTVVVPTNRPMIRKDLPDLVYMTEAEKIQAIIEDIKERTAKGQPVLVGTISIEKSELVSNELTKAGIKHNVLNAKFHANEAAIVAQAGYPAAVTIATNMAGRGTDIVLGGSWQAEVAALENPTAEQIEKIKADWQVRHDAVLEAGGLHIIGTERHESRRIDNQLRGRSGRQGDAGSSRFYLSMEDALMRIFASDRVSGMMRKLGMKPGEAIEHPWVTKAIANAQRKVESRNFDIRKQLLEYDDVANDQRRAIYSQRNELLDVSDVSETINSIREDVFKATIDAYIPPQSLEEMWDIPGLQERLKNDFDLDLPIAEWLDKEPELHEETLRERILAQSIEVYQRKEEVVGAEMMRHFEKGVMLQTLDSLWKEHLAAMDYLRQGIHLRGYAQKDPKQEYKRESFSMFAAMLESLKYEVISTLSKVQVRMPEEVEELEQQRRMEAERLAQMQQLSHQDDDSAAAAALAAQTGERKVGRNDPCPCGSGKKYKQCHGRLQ

Consider `COCC(=O)NC1CC2(CCN(CCF)CC2)Oc2ccccc21` (stereo not given), for which the Percent Effect in test [1] was -7.73%; in test [2], 1.3%; in [3], -6.51%; in test [4], -0.183%; in the test with Trypanosoma cruzi, -2.63%; in test [5] it was 1.37%. The Percent Effect is 8.67% in test [6]; 16.2% in the test listed under Homo sapiens; 6.84% in test [7]; 0% in test [8]; -2.5% in test [9]; -22.9% in test [10].
Take `C[C@@H]1C(=O)NC[C@H]2CN(Cc3ccsc3)C[C@H]21`: the Percent Effect in test [1] is -2.31%; in [2] it was 3.9%; in [3] it was -1.43%; in test [4], 1.3%; with Trypanosoma cruzi, 1.88%; in test [5] it was -0.457%. Besides, the Percent Effect was -4.55% in test [6]; -3.55% in the test filed under Homo sapiens; -20.9% in test [7]; 6.76% in [8]; 10% in test [9]; -9.75% in test [10].
Turning to `CCc1cnc(N2CC3(CCN(Cc4ccsc4)C3)C2)nc1`, the Percent Effect in [1] is -5.86%; in test [2], 3.9%; in test [3] it was 14.2%; in test [4], -1.39%; with Trypanosoma cruzi it was -7.3%; in [5] it was 0%. For the same molecule, the Percent Effect is 9.27% in [6]; 12.9% in the test listed under Homo sapiens; -11% in test [7]; 8.95% in [8]; 2.56% in test [9]; -4.35% in test [10].
For the molecule `O=C(C1CC(=O)N(c2ccccc2Br)C1)N1CCC2(CC1)OCCO2` (stereo not given), the Percent Effect in test [1] is -3.76%; in [2] it was -10.7%; in test [3], 2.47%; in test [11], -5.79%; in test [4] it was -2.82%; in the test with Trypanosoma cruzi, -3.21%. Besides, the Percent Effect is 2.6% in test [5]; 11.2% in [6]; 0.465% in the test listed under Homo sapiens; 1.64% in test [8]; 8.64% in [9]; -2.41% in [10].
Turning to `Cc1noc(C)c1CN1CCCC2(CCN(C(=O)CC3CC3)C2)C1` (stereo not given), the Percent Effect in [1] is -8.86%; in [2], 3.9%; in test [3] it was 1.46%; in test [4], 3.29%; in the test on Trypanosoma cruzi, -0.375%; in test [5], 2.74%. The Percent Effect was 1.97% in test [6]; 12.4% in the test listed under Homo sapiens; -4.85% in test [7]; 1.93% in test [8]; -10% in test [9]; -8.2% in [10].

These data come from ChEMBL document CHEMBL3988442, “University of Dundee, Small-Polar-MMV Screening Library” (2021).
